# Results from PubChem BioAssay (NCATS).
# Results filed as inconclusive are left out. Where a call stands in place of a potency, no number is given. Active and inactive are the calls of the source. Unless noted, the call rests on the fitted dose curve; in most records, active means well fitted curve in the direction sought with a large enough effect; inconclusive means small, poorly fitted or top-dose-only effect, or another doubt; inactive means no such curve, though single readings can be large; an effect the other way counts as inactive or inconclusive.
# Columns and labels:
# [1] = Primary qHTS for small molecule stabilizers of the endoplasmic reticulum resident proteome: Secreted ER Calcium Modulated Protein (SERCaMP) assay (AID 1508630); conditions: SH-SY5Y GLuc-SERCaMP (Gaussia luciferase released on ER calcium loss) secretion, thapsigargin, luminescence; series mostly up to 38.4 µM
# How it was run: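 The SH-SY5Y reporter protocol was run at 3 concentrations up to 38.3 uM (primary) or 11 concentrations (follow-up): 16 h compound, 100 nM thapsigargin for 4 h, then extracellular luciferase luminescence.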
# [2] = Cell Viability qHTS for small molecule stabilizers of the endoplasmic reticulum resident proteome (AID 1508629); conditions: cell viability counter-screen, 100 nM thapsigargin for final 4 h;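 further: human SH-SY5Y neuroblastoma cells carrying the GLuc-SERCaMP reporter; compound exposure about 46 h in total before the viability read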
# [3] = A High-Content qHTS Against Drug Library for the Identification of Small Molecules that Inhibit DYT1 Early Onset Primary Dystonia-Associated Cell Pathology (AID 1645839; calls by dose curve); conditions: HEK293 Flp-In EGFP-delE TorsinA, punctate imaging, 48 h; series mostly up to 46.1 µM
# How it was run: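 High-content imaging quantified EGFP-TorsinA mislocalization in HEK293-derived cells inducibly expressing DYT1 mutant torsinA, after 48 h exposure to compound given together with tetracycline induction. Cell count served as a toxicity channel alongside %pathology.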
# [4] = target: Cytochrome P450 2D6 (Homo sapiens) (UniProt P10635); assay: Cytochrome P450 family 2 subfamily D member 6 (CYP2D6) small molecule antagonists: luciferase biochemical (cell-free) qHTS assay (AID 1645840; active means well fitted curve in the direction sought with a large enough effect in the repeat runs; an effect the other way counts as inactive or inconclusive; further: nearly all actives have a fitted effect of over 55% in size); conditions: P450-Glo CYP2D6 enzyme, luciferin luminescence, 1 h; series mostly up to 57.4 µM
# How it was run: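 P450-Glo CYP2D6 system: proluciferin substrate converted by enzyme to luciferin, read by luminescence proportional to activity. Enzyme-substrate mix with compound 10 min at room temperature, then NADPH regeneration 1 h before detection reagent.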
# [5] = target: Cytochrome P450 2C9 (Homo sapiens) (UniProt P11712); assay: Cytochrome P450 family 2 subfamily C member 9 (CYP2C9) small molecule antagonists: luciferase biochemical (cell-free) qHTS assay (AID 1645842; active means well fitted curve in the direction sought with a large enough effect in the repeat runs; an effect the other way counts as inactive or inconclusive; further: nearly all actives have a fitted effect of over 55% in size); conditions: P450-Glo CYP2C9 enzyme assay, luciferin luminescence; series mostly up to 57.4 µM
# How it was run: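 P450-Glo CYP2C9 system: proluciferin substrate with enzyme in mix containing 0.4% BSA, 10 min at room temperature, then NADPH regeneration solution added and incubated 1 h at 37C. Detection reagent stopped reaction; luminescence read after 20 min as RLU.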
# Papain (Carica papaya) = Papain (Carica papaya) (UniProt P00784); assay: Primary qHTS assay for inhibitors of the protease papain (AID 1645873); conditions: papain Z-FR-AMC cleavage, AMC fluorescence; series mostly up to 49.8 µM;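 further: papain turnover of Z-FR-AMC read as the AMC fluorescence gain over 10 min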
# [6] = Primary qHTS for inhibitors of nuclear receptor binding SET domain protein 2 (NSD2) in an isogenic RCH-ACV NSD2 p.E1099K mutant (9B) (AID 1645876); conditions: RCH-ACV NSD2 E1099K (9B) viability, CellTiter-Glo, 72 h; series mostly up to 44.9 µM; further: nearly all actives have a fitted effect of over 70% in size
# [7] = Primary qHTS for inhibitors of nuclear receptor binding SET domain protein 2 (NSD2) in an RCH-ACV wild type WT cells (2C) (AID 1645877); conditions: RCH-ACV (leukaemia line) NSD2 WT (2C) viability, CellTiter-Glo, 72 h; series mostly up to 44.9 µM; further: nearly all actives have a fitted effect of over 70% in size
# [8] = NCATS anti-infectives library activity on HEK293 viability as a counter-qHTS vs the C. elegans viability qHTS (AID 1745854); conditions: HEK293 viability counter-screen; series mostly up to 41.8 µM
# How it was run: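 Cytotoxicity counter-screen to a worm viability qHTS: CellTiter-Glo luminescence read 10 min after reagent addition. Compounds (final up to 41.7 uM, a 1:5 dilution series) incubated 24 hr at 37C with 1,500 HEK293 cells per well; digitonin control.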
# [9] = target: Catechol O-methyltransferase (Homo sapiens) (UniProt P21964); assay: Confirmatory Screen for Target Class Profiling of Small Molecule Inhibitors of Methyltransferases (AID 1745852; calls by dose curve); conditions: MTase-Glo luminescence, SAH detection, recombinant enzyme; measured here: COMT max response; stronger effect = lower value
# [10] = target: Guanidinoacetate N-methyltransferase (Homo sapiens) (UniProt Q14353); assay: as above; conditions: MTase-Glo luminescence, SAH detection, recombinant enzyme; activity change, negative = inhibition: at 57.3 µM (top of the series) unless noted
# [11] = target: Nicotinamide N-methyltransferase (Homo sapiens) (UniProt P40261); assay: as above; conditions: MTase-Glo luminescence, SAH detection, recombinant enzyme; measured here: NNMT max response; stronger effect = lower value
# [12] = target: Phenylethanolamine N-methyltransferase (Homo sapiens) (UniProt P11086); assay: as above; conditions: MTase-Glo luminescence, SAH detection, recombinant enzyme; measured here: PNMT max response; stronger effect = lower value
# Chain of Phenylethanolamine N-methyltransferase (Homo sapiens) (P11086 whole entry, looked up): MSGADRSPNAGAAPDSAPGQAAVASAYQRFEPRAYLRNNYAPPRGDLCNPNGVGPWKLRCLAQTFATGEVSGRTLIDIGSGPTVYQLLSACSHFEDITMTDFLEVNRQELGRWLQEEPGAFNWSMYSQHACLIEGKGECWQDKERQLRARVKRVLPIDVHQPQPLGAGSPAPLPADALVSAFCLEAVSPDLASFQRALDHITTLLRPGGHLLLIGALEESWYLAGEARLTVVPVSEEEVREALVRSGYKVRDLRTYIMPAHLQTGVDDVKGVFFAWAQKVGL
# Chain of Cytochrome P450 2D6 (Homo sapiens) (P10635 whole entry, looked up): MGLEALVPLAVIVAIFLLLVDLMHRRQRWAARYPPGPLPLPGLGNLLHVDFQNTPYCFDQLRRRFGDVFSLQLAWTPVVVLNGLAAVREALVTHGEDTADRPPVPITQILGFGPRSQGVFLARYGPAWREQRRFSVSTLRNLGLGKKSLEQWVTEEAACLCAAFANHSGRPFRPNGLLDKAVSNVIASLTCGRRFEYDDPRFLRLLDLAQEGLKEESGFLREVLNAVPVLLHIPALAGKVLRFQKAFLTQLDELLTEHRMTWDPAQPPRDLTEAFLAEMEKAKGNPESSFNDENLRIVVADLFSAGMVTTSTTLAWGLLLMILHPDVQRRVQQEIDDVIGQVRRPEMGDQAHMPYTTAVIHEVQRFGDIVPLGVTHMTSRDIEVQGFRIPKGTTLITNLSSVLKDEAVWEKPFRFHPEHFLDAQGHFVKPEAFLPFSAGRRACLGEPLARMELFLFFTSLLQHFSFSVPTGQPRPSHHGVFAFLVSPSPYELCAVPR
# Chain of Cytochrome P450 2C9 (Homo sapiens) (P11712 whole entry, looked up): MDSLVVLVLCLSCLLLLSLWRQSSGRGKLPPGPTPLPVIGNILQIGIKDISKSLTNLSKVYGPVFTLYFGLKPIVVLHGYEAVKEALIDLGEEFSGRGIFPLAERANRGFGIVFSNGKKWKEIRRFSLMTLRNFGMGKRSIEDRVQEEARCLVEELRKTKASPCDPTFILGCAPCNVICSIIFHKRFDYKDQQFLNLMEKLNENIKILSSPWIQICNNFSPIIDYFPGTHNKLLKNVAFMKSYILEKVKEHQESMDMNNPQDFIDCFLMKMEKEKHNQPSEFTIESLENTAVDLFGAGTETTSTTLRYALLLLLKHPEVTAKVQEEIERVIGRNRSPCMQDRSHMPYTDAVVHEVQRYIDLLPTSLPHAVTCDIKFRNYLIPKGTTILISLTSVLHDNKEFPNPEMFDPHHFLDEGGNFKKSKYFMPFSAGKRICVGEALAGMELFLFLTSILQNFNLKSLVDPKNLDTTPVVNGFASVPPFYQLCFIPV
# Chain of Nicotinamide N-methyltransferase (Homo sapiens) (P40261 whole entry, looked up): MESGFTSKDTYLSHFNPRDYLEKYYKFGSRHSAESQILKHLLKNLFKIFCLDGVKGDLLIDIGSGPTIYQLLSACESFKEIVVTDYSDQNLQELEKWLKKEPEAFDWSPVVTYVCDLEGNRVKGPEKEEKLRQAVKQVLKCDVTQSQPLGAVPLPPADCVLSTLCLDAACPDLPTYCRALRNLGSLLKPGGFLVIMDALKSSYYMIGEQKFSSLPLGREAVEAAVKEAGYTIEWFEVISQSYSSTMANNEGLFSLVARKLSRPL
# Chain of Papain (Carica papaya) (P00784 whole entry, looked up, the tested form may be a part): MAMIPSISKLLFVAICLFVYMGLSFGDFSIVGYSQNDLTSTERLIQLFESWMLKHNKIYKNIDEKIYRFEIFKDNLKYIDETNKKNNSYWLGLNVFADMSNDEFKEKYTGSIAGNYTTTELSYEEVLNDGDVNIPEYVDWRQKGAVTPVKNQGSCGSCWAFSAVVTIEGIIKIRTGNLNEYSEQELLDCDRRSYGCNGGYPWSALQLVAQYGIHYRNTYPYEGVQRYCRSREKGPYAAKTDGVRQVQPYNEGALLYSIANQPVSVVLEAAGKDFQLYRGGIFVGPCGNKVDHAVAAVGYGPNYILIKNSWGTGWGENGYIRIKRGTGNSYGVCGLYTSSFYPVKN
# Chain of Catechol O-methyltransferase (Homo sapiens) (P21964 whole entry, looked up): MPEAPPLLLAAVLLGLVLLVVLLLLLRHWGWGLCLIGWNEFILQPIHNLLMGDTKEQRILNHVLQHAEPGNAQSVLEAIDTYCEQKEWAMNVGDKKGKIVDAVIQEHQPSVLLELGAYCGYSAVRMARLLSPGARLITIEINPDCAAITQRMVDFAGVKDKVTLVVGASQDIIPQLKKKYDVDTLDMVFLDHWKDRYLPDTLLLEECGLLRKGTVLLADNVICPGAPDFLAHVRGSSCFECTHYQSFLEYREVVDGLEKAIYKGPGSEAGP
structure (smiles),measurement,setting,value
CC1(C)SCCN(S(=O)(=O)c2ccc(OCC#CCO)cc2)[C@@H]1C(=O)NO,Potency,[1],inactive
O=S(=O)(N=Cc1c(O)ccc2ccccc12)c1cccs1,Potency,[1],inactive
CC1(C)Cc2c(-c3ccccc3)c(-c3ccc(Cl)cc3)c(CC(=O)O)n2C1,Potency,[1],inactive
Nc1nc2c(ncn2COCCO)c(=O)[nH]1,max response,[2],1.71% (inactive)
same,Potency,[1],inactive
same,Potency,[3],inactive
same,Potency,[4],inactive
same,Potency,[5],inactive
same,Potency,Papain (Carica papaya),inactive
same,Potency,[6],inactive
same,Potency,[7],inactive
same,outcome,[8],inactive
CCOc1ccc(Cc2cc([C@@H]3O[C@H](CO)[C@@H](O)[C@H](O)[C@@H]3O)ccc2Cl)cc1,Potency,[1],inactive
Cc1ccccc1C(C(=O)NC1CCCC1)N(C(=O)Cn1cnc2ccccc21)c1cccc(F)c1 (stereo not given),Potency,[1],inactive
COc1ccc2nc(S(=O)Cc3ncc(C)c(OC)c3C)[nH]c2c1 (stereo not given),max response,[2],-2.62% (inactive)
same,Potency,[1],inactive
same,Potency,[3],inactive
same,Potency,[4],inactive
same,Potency,[6],inactive
same,outcome,[8],inactive
Cc1[nH]c(=O)c(C#N)cc1-c1ccc2nccn2c1,max response,[2],9.8% (inactive)
same,Potency,[1],inactive
same,Potency,[3],inactive
same,Potency,[4],inactive
same,Potency,[5],inactive
same,Potency,[6],inactive
same,Potency,[7],inactive
same,activity,[9],4.51%
same,"activity change, negative = inhibition",[10],5.86%
same,activity,[11],-3.4%
same,activity,[12],4.35%
Cc1c(CN2CCN(C(=O)C(C)C)CC2)sc2c(N3CCOCC3)nc(-c3cnc(N)nc3)nc12,Potency,[1],inactive
C[C@]12CC[C@H](O)CC1=CC[C@@H]1[C@H]2CC[C@]2(C)C(c3cccnc3)=CC[C@H]12,Potency,[1],inactive
NC(=O)c1ccc(-c2nc(-c3ccc4c(c3)OCO4)c(-c3ccccn3)[nH]2)cc1,Potency,[1],inactive
Cc1cccc(-c2nn(C(=S)Nc3ccccc3)cc2-c2ccnc3ccccc23)n1,Potency,[1],inactive
